Bioassay records from PubChem BioAssay.
RN4220 kill = S. aureus RN4220 growth inhibition; inhibition, % (no concentration beside the values); OD600, 16 h; hit rate 0.33% among 330,000; AID 1259311; in the data active = inhibition above about 85%;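 note: plate controls were untreated cells for no effect and reference antibiotic for full effect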
MazF activator = activators of E. coli MazEF toxin-antitoxin RNase; activation, % at 20 µM; FAM/BHQ RNA-DNA oligo cleavage fluorescence, 5 h; hit rate 0.32% among 350,000; P0AE70; in the data active = activation above about 50%
Target sequence (P0AE70 whole entry, looked up): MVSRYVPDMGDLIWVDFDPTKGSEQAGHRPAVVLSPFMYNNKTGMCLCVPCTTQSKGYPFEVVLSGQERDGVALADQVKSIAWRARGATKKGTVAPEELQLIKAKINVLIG
Sa ugtP lethal = kills S. aureus RN4220 lacking UgtP; S. aureus RN4220 ugtP deletion, OD600 growth, 16 h; growth inhibition, % (concentration not given with the values); hit rate 0.54% among 330,000; AID 1259309; in the data active = growth inhibition above about 68%;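 note: plate controls were untreated wells for no effect and antibiotic for full effect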
Mtb betalactam = beta-lactam sensitization of Mtb H37Rv; hit rate 0.27% among 330,000; AID 434955; M. tuberculosis H37Rv growth with meropenem, percent inhibition; inhibition, % at 25 µM; call rule not given here;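 note: growth measured after seven days incubation then overnight dye step; 0% = bacteria only wells and 100% = bacteria with antibiotic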
3CLpro inhibitor = SARS-CoV 3CLpro protease inhibition; hit rate 0.14% among 290,000; P0C6X7; inhibition, % at 6 µM; recombinant SARS-CoV 3CLpro, quenched FRET peptide cleavage; in the data active = inhibition above about 12%
CCHF vOTU inh = blocks the CCHF virus ovarian tumor domain protease; CCHFV vOTU protease, Pep-AMC fluorescence; inhibition, % at 11.5 µM; hit rate 0.55% among 370,000; in the data active = inhibition above about 30%; note: 0% = vehicle wells with enzyme and 100% = no enzyme wells
* marks the source's active call; other numbers are inactive results; i = inactive; . = no result given; ! = not confirmed by another sample. Sampled rows, rich in hits. Any-hit rate of the full collection: about 1.3%.

SMILES	RN4220 kill	MazF activator	Sa ugtP lethal	Mtb betalactam	3CLpro inhibitor	CCHF vOTU inh
Cc1cccc(C=NNC(=O)c2ccc(Cl)cc2)c1O	93*	.	73	.	.	.
O=c1oc(-c2ccccc2)nc2sc3c(c12)CCC3	8	13	-26	.	2	2
OCCCc1cn(Cc2ccccc2)c2ccccc12	2	-7	20	2	1	0
O=C(CCC(=O)Nc1cccc2ccccc12)NN=Cc1ccco1	5	.	3	.	.	.
Cc1ccc(OC(=O)C2c3ccccc3Oc3ccccc32)cc1C	-1	-23	90*	96	0	15
O=[N+]([O-])c1ccc(NC2CCN(Cc3ccccc3)CC2)c2ccncc12	3	58*	12	1	-3	9
O=[N+]([O-])c1ccc(NN=Cc2c[nH]c3ccccc23)c(S(=O)(=O)Nc2ccc(Cl)cc2)c1	81	.	99*	.	.	.
O=c1[nH][nH]cc1C=Nc1ccccc1O	12	-5	-1	95	2	6
CCCCOc1c(Br)cc(C=NO)cc1OCC	0	.	100*	.	.	.
COc1cccc2c1OC(=NO)C(C(=O)Nc1ccc(C)cc1)C2 (configuration not stated)	7	.	12	.	.	.
Nc1nonc1-n1nnc(C(=O)N/N=C/c2ccc(Cl)cc2Cl)c1CN1CCOCC1	.	124*	.	-1	-5	5
CCC(C)C(NC(=O)OC(C)(C)C)c1cn(C(Cc2ccc(O)cc2)C(=O)N2CCN(C(=O)OC(C)(C)C)CC2)nn1 (configuration not stated)	5	.	-10	.	.	.
COc1ccc(-c2ccc(/C=C3/C(=N)N4C=CSC4=NC3=O)o2)c([N+](=O)[O-])c1	21	445*	94*	-1	1	24
CC(=NNC(=O)CN1CCN(Cc2ccccc2Cl)CC1)c1cccnc1	4	.	6	.	.	.
O=C(Nc1ccc(S(=O)(=O)NCc2ccccc2)cc1)c1ccccc1[N+](=O)[O-]	5	116*	-6	2	3	-2
N=c1c2c(ncn1CCCO)Oc1cc(O)ccc1C2c1ccccc1 (configuration not stated)	2	64*	6	-3	2	15
CCOc1cccc(C2C(C(=O)c3ccc(C)o3)=C(O)C(=O)N2Cc2ccncc2)c1 (configuration not stated)	5	-4	16	0	3	10
O=C(c1cc2c(s1)CCCC2)N1CCN(Cc2ccc3c(c2)OCO3)CC1	-2	2	13	93	0	11
NC1=NCC(Cc2ccc(O)cc2)N1CCC12CC3CC(CC(C3)C1)C2 (configuration not stated)	101*!	.	101*!	.	.	.
CC(=O)NC1C(=O)N(CCN2CCOCC2)c2ccc(Cl)cc21 (configuration not stated)	.	2	.	3	13*	-7
NC(=O)c1c(NC(=O)c2c(F)cccc2F)sc2c1CCN(Cc1ccccc1)C2	-11	2	1	19	-2	7
CCn1cc(/C=C/c2cc[n+](C)cc2)c2ccccc21	1	i	-1	11	-13	29
CC1CN(C(C)CO)C(=O)c2cccc(NC(=O)Cc3ccccc3)c2OC1CN(C)C(=O)NC1CCCCC1 (configuration not stated)	6	.	1	.	.	.
CN(CC(=O)Nc1ccc(Cl)c(C(F)(F)F)c1)C(=O)CCN1C(=O)C2CCCCC2C1=O (configuration not stated)	67	6	94*	-2	.	12
CC(=NNc1ccc(F)cc1)c1ccc(Cl)s1	4	.	-3	.	.	.
SMILES	RN4220 kill	MazF activator	Sa ugtP lethal	Mtb betalactam	3CLpro inhibitor	CCHF vOTU inh
COC(=O)C1=C(C)N(c2cc(C)cc(C)c2)/C(=C/c2ccc(O)cc2)C1=O	89*	9	60	21	2	-5
Cc1cc(C)cc(NC(=O)c2cc3c(=O)n4ccccc4nc3s2)c1	.	70*	.	1	-5	26
CC1=NN(c2ccccc2)C(=O)/C1=C/c1cc(C)n(C2CC2)c1C	8	77*	8	4	-3	10
CC(C)Sc1cc(N2CCOCC2)nc(-c2ccccc2)n1	-8	-4	98*	16	-1	-12
COc1cc(-c2nc3ccc4ccccc4c3c3c2CCC3)cc(OC)c1O	-1	9	62	96	2	-2
COc1ccc(C(C)=NNC(=O)c2nnn(-c3nonc3N)c2-c2cccs2)cc1OC	3	.	-2	.	.	.
O=C(CCl)N1c2ccccc2Sc2c1ccc1ccccc21	94*	6	100*	.	.	13
CC=C1C[N+]2(C)CCC34C(=C(C=O)C1CC32)Nc1ccccc14 (configuration not stated)	5	.	5	.	.	.
O=[N+]([O-])c1ccc(NC2CCCC2)c2ccncc12	0	62*	-1	0	0	.
Cc1nc(N)nc(N)c1/C=C/C(C)(C)c1ccc(Cl)cc1	99*	2	100*	.	0	-1
CC1(O)CC(c2ccc(Cl)cc2)=NN1C(=O)c1ccc([N+](=O)[O-])cc1 (configuration not stated)	99*	4	98*	1	0	3
O=C(NN=Cc1cc2c(cc1Cl)OCO2)c1cc(-c2ccccc2)n[nH]1	13	.	-10	.	.	.
C/C(CC(=O)NCc1ccco1)=N\NC(=O)Cc1ccc(-c2ccccc2)cc1	.	79*	.	4	0	9
Cc1ccc(CN2C3c4ccccc4CC3OCCS2(=O)=O)cc1 (configuration not stated)	10	.	20	.	.	.
COc1cc(CCCN2C(=S)NCC2Cc2ccccc2)cc(OC)c1OC (configuration not stated)	8	.	6	.	.	.
O=C(CNC(=O)c1[nH]cnc1C(=O)NC(Cc1ccccc1)C(=O)OCc1ccccc1)OCc1ccccc1 (configuration not stated)	5	.	12	.	.	.
OC(CNCC1CCCO1)COc1ccc(OCC(O)CNCC2CCCO2)cc1 (configuration not stated)	-3	160*	3	-7	8	.
Cc1ccc(S(=O)(=O)NN2C(=O)/C(=C/c3ccc(F)cc3)SC2=S)cc1	85*	-3	89*	-2	4	-7
CS(=O)(=O)N1N=C(c2ccccc2)CC1c1ccc2c(c1)OCO2 (configuration not stated)	11	236*	8	-3	0	-12
Cc1cc(C(F)F)nn1CC(=O)NC1C(=O)N2C(C(=O)O)=C(CSc3nnnn3C)CSC12 (configuration not stated)	100*	3	100*	51	1	14
COC(=O)CCC(=O)OC1(C)C(=O)C2=CN(CCCCO)C(c3ccc(OC)cc3)=CC2=C(Br)C1=O (configuration not stated)	.	.	.	16	-3	.
O=C1NCC(Cc2ccccc2)N(CCc2cccc(F)c2)C1=O (configuration not stated)	2	.	0	.	.	.
O=C(Cn1nc(CNc2ccc(Cl)cc2)[n+]2c1CCCCC2)c1ccccc1	-5	8	-11	2	-4	14
O=C(CCCC(=O)Nc1cccc(Br)c1)N/N=C/c1cc([N+](=O)[O-])ccc1O	.	1	.	15	3	-3
CCOC(=O)Cc1c(Sc2ccccc2)c2ccccc2n1C	-9	-8	95*	6	0	12
O=C1C2=C(NC(=S)NC2c2ccc(Cl)cc2)NC(c2ccc(Cl)cc2)N1c1ccc(Cl)cc1 (configuration not stated)	100*	-2	93*	-1	2	19
Cc1ccc(S(=O)(=O)/N=C2/C=C(C3C(=O)CC(C)(C)CC3=O)C(=O)c3ccccc32)cc1	.	-4	.	8	-2	108*
O=C(NN=Cc1ccco1)c1cccc(N2Cc3ccccc3C2)c1	4	.	-16	.	.	.
Cc1ccc(CSc2ncnc3c2cnn3Cc2ccccc2)cc1C	-2	-13	93*	15	-4	6
O=C(Nc1cccc(Cl)c1N1CCCC1)c1ccc(Br)o1	3	1	45	16	4	-1
